Out of some 69,000 compounds screened, about 8,600 (12%) showed an effect of 50% or more. Many of the other results were omitted from the sample, so strong results are more common in it than they were.

For the assay, the system named is Plasmodium berghei. Nature of the assay: Screen against P. berghei liver stage (PbLuc), transformed with Luciferase, at 10uM. In kind it is functional, HepG2. The following applies: tested at 10 uM.
Take `Cn1ccnc1C1(O)CCCN(Cc2ccncc2)CC1` (stereo not given): the INHIBITION came out at 7.36%.
For `COc1ncccc1CN1CCc2[nH]cnc2C1CCSC` (stereo not given) the value was 33.4%; for `Cc1ccc(-c2ccc(C(=O)NCCS(N)(=O)=O)c(F)c2)cc1`, 55.4%.
In the case of `COc1ncccc1CN1CCC2(CCCN2S(C)(=O)=O)CC1` it was 45.2%; in that of `Cc1nc(CN2CCCC(CCc3ccc(F)cc3F)C2)c[nH]1` (stereo not given), 33.5%; in that of `CC(NC(=O)CCC(C)(C)C)C(=O)Nc1ccc(-n2cncn2)cc1` (stereo not given), 50%.
In the case of `Cn1ccnc1CN1CCN(CC2CC2)[C@@H]2CS(=O)(=O)C[C@@H]21` it was 56.7%; in that of `Cc1cc(-c2cnc(NC3CCCC3)nc2-c2ccoc2C)on1`, 78.5%; in that of `O=C(C1CCOC1)N1CCN(Cc2ccc3c(c2)CCO3)CC1` (stereo not given), 41.5%.
Consider `Cc1nn(C)cc1-c1cc(C(=O)NCC(C)(C)c2ccc(F)cc2)n[nH]1`, for which the INHIBITION stood at 5.75%.
For `CCN(C)C(=O)c1cccc(S(=O)(=O)NCCc2nc(C)cc(=O)[nH]2)c1` the value was 45.2%; for `N#Cc1ccccc1OCCN1CCCCC1C(=O)N1CCOCC1` (stereo not given), 47.1%.
As to `CCOc1cc(C(=O)N(C)C)ccc1NC(=O)c1ccsc1`, the INHIBITION was found to be -23%.
In the case of `COCC1CC2(CCN(C(C)=O)CC2)CN1Cc1csc(C)n1` (stereo not given) it was 79.6%; in that of `O=C1COC2(CCN(C(=O)c3ccco3)CC2)CN1Cc1cccnc1`, 43.2%.
For `Cc1nn(C)c(C)c1CC(=O)NCC1(C(N)=O)CCOCC1` the value was 47.7%.
For `CCNc1nc(C(=O)N(C)Cc2nc(CC)no2)cs1` the value was 53.4%; for `O=C(c1ccccc1F)N1CCN(c2ccc(-n3cccn3)nn2)CC1`, 0.472%; for `CCc1ccc(C(C)NC(=O)N2CCC(n3cncn3)CC2)cc1` (stereo not given), -73.1%.
With `O=C1NCCCc2c1oc1ccc(O)c(CN3CCOCC3)c21`, the INHIBITION came out at 58.1%.
In the case of `CCCC(=O)Nc1cccc([C@H]2C[C@@H](NC(C)=O)CCO2)c1` it was 33.85%; in that of `O=C(O)c1ncccc1OCC(F)(F)F`, 59.1%; in that of `CN1CCC(N(C)CCC(=O)N2CCC(OCc3ccccc3)CC2)C1` (stereo not given), 23.8%.
With `Fc1cnc(N2CCCn3c(nnc3Cn3cccc3)C2)nc1`, the INHIBITION was -23.4%.
For `Cc1nccn1CCC1CCN(c2ncccn2)CC1`, the INHIBITION is 48.5%.
In the case of `CC(C)(C)C(=O)NCCc1cc(N2CCOCC2)nc(NC2CC2)n1` it was 30.15%; in that of `CC(C)n1ccnc1CN1CCCN(C(=O)c2ncccc2O)CC1`, 32.45%; in that of `CC(C)c1nnc2n1CCN(C(C)c1nnc(-c3cccs3)o1)C2` (stereo not given), 21.1%.
In the case of `Cc1nn(C)c(Cl)c1C1CCCN1c1ncnc2sccc12` (stereo not given) it was 42.6%; in that of `Cc1c[nH]nc1C1CCN(C(=O)C2CCC2)CC1`, -14.2%.
For `Cc1ccc(-c2nc(C(=O)N(C)C3CCN(C)CC3)cs2)c(C)c1` the value was 27.7%; for `Cn1ccnc1CN1CCN(Cc2cc(C#N)ccc2F)CC1`, 35.3%; for `CCOCC1CN(Cc2cnn(C)c2)Cc2c1cnn2CC` (stereo not given), 53.2%.
With `Cc1ccc(C2COCCN2C(=O)c2cccc(N(C)C)c2)o1` (stereo not given), the INHIBITION is on record as 32.9%.
For `CC(NCC(N)=O)c1c(F)cccc1Cl` (stereo not given) the value was 67.1%.
In the case of `CN(C)c1cc(CNC(=O)c2ccccc2Cl)ccn1` it was -7.35%; in that of `COCCn1ccc(=O)c(OCC(=O)Nc2ccc(OC)c(Cl)c2)c1C`, -38%; in that of `Cc1nn(C)c(C)c1CN(C)C(=O)c1cc(NC(=O)C2CC2)n(C)n1`, 44.05%.
For `Cc1nc(N2CCCCC2)ncc1-c1cc(O)nc(N2CCCCC2)n1` the value was 25.1%; for `Cc1nnc(NC(=O)CSCc2cc(=O)n3ccccc3n2)s1`, 27.5%.
With `CCOC(=O)CNC(=O)N1CCOC(Cc2ccc(OC)cc2)C1` (stereo not given), the INHIBITION is -17.4%.
For `Cc1n[nH]c(C)c1CN1CCC(c2cc(C(C)C)n[nH]2)CC1` the value was 13.9%; for `COCCOCC(=O)N1C[C@@H]2CC[C@H](Oc3ccccc3)[C@@H]2C1`, 7.52%; for `CC(c1cccnc1)N1CCN(CCO)CC1` (stereo not given), 60%.
In the case of `NC(=O)c1cn(CC2CCC2)c(C2CC2)n1`, the INHIBITION is listed as -21.8%.
On to `COCCO[C@@H]1CCN(C(=O)c2ccc(C)o2)[C@@H]1Cc1cccnc1`, for which the INHIBITION turned out to be 2.3%.
For `COc1c(C)cnc(CN(C)C2CCOC3(CCOCC3)C2)c1C` (stereo not given) the value was 43.6%.
Turning to `Cc1nccn1CCCN1CCC2(CCC(=O)N(CC3CC3)C2)CC1`, the INHIBITION worked out at 34.5%.
In the case of `CSc1nccc(N2CCC3(CCCN(Cc4ccc(F)cc4)C3)C2)n1` (stereo not given) it was 85.2%.
Regarding `Cc1cccc(NC(=O)C2CCc3ccccc3N2)c1` (stereo not given), the INHIBITION is -71.7%.
For the compound `CN(C)S(=O)(=O)N1CCCC(C)(c2ncc(C(N)=O)s2)C1` (stereo not given), the INHIBITION is on record as 23.9%.
For `COCCN(C)C1COC2(CCN(Cc3cccc(F)c3)CC2)C1` (stereo not given) the value was 26.4%.
Turning to `Cc1nn(C)c(C)c1NC(=O)c1cccc(CN2CCS(=O)(=O)CC2)c1`, the INHIBITION was 44.4%.
In the case of `Cc1cc(CN(C)CC(c2cccs2)N2CCOCC2)on1` (stereo not given) it was -48.4%.
Regarding `CN(C)c1cc(CNC(=O)C2COc3ccccc3O2)ccn1` (stereo not given), the INHIBITION is on record as 2.45%.
